Among the data in ChEMBL document CHEMBL3988442, “University of Dundee, Small-Polar-MMV Screening Library” (2021) are Percent Effect values, retold here.

What all share (parameters): scale not given: direction of the effect not stated beside the values
Experiment [1] addresses Protein translocase subunit SecA (Escherichia coli (strain K12)) (UniProt P10408). The experiment in a line: Assay to Identify E. coli SecA ATPase Inhibitors. The format is functional. The conditions noted are these: 30 µM.
Experiment [2] addresses T1, Ubiquitin-activating enzyme e1, putative (Leishmania donovani (strain BPK282A1)) (UniProt E9BSI1).
T1 sequence (whole entry): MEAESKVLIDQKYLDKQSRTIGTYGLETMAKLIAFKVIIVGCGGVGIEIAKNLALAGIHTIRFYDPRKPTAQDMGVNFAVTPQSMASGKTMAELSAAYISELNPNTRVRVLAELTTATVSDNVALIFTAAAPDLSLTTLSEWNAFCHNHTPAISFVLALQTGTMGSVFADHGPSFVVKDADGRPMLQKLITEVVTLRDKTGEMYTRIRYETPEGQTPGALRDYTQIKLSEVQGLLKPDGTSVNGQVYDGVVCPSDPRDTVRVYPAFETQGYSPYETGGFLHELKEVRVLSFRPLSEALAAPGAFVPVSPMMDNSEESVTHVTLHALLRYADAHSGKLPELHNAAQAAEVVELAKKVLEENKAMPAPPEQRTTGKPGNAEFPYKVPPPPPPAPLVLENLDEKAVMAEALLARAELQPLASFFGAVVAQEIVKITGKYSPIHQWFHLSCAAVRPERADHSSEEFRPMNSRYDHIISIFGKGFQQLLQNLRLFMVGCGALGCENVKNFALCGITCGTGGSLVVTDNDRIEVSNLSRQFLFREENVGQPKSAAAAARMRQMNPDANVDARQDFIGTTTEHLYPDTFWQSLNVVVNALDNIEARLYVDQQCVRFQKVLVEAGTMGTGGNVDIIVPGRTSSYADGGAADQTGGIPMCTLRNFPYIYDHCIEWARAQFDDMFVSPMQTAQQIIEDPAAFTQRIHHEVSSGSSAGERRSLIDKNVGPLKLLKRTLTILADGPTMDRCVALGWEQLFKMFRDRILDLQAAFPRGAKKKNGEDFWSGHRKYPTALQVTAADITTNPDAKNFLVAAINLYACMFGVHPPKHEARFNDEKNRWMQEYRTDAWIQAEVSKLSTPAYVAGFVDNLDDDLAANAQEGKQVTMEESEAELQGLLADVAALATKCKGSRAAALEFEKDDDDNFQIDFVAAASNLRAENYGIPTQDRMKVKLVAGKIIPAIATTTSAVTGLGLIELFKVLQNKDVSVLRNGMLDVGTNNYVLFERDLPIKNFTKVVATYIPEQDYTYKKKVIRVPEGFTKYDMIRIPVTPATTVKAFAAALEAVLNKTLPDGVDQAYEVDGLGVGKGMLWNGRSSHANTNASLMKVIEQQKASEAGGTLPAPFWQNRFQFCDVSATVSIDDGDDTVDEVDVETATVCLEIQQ
Put plainly: Leishmania donovani Ubiquitin Activating Enzyme (LdE1). To be noted: 30 µM. The format is functional.

For experiment [3], the target named is Sialic acid-binding Ig-like lectin 9 (Homo sapiens) (UniProt Q9Y336). Put plainly: Hs-Siglec9 ALPHAscreen SOP 20170721. The conditions noted are these: 10 µM.
In another experiment the test system is Trypanosoma cruzi. Put plainly: Trypanosoma cruzi phosphomannomutase and mannose-1-phosphate guanylyltransferase assay. The class given is functional. To be noted: 10 µM.
Experiment [4] deals with T2, Arginase-2, mitochondrial (Homo sapiens) (UniProt P78540).
T2 sequence (whole entry): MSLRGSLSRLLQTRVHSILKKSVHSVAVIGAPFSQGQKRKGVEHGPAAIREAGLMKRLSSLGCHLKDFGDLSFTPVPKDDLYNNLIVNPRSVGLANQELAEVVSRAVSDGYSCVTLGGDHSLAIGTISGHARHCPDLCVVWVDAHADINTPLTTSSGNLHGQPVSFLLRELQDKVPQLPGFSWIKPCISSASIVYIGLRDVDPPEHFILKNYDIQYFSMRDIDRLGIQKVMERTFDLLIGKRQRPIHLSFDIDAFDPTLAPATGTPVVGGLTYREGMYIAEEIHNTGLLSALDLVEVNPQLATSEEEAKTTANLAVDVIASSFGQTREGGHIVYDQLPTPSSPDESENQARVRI
Put plainly: in vitro enzyme assay to detect the production of urea directly proportional to the activity of Arginase II. Further: in the data most compounds retested in dose-response had high values. The conditions noted are these: 33.3 µM. The class given is functional.

Experiment [5] concerns the target T3, Proteasome subunit beta (Trypanosoma cruzi) (UniProt O96673).
T3 sequence (whole entry): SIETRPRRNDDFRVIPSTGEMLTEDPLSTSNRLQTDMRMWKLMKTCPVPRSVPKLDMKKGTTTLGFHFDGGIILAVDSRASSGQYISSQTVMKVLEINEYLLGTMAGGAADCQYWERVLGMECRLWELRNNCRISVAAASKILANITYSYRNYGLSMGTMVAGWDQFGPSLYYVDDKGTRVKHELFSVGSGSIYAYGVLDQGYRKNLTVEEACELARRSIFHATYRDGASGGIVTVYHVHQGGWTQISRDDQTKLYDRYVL
Put plainly: Trypanosoma cruzi proteasome chymotrypsin-like activity (TcProtChymo) assay. Further: in the data most compounds retested in dose-response had high values. The format is functional. To be noted: 9.37 µM.

For the next experiment, the species on record is Homo sapiens. The experiment in a line: To identify inhibition of the IFN signalling (Jak-Stat) pathway via expression of an eGFP reporter gene under the control of an IFN-stimulated response element (ISRE) containing MxA promoter. The class given is functional. To be noted: 30 µM.
In experiment [6] the target is T4, Tyrosyl-tRNA synthetase, putative (Trypanosoma cruzi (strain CL Brener)) (UniProt Q4DSP6).
T4 sequence (whole entry): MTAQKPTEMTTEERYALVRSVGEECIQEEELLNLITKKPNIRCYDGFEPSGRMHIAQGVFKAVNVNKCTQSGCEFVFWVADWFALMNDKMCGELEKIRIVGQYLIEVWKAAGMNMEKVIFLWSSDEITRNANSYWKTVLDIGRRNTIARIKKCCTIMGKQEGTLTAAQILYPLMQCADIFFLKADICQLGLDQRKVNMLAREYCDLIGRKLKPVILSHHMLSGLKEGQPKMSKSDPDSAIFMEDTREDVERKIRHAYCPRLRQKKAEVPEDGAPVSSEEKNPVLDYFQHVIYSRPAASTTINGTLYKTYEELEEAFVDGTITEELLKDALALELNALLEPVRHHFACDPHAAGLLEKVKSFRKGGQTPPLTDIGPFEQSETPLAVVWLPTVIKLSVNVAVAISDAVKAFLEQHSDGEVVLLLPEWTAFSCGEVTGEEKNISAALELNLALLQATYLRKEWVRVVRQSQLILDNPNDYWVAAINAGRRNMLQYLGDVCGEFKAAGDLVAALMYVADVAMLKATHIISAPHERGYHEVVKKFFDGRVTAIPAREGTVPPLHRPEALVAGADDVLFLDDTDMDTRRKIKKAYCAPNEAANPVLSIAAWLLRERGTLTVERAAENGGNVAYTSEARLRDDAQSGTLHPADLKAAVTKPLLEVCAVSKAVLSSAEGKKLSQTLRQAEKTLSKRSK
Put plainly: Trypanosoma cruzi tyrosyl tRNA synthetase (TcYRS) _High Tyrosine SOP. Further: in the data most compounds retested in dose-response had high values. The format is functional. The conditions noted are these: 30 µM.

Experiment [7] deals with T4, Tyrosyl-tRNA synthetase, putative (Trypanosoma cruzi (strain CL Brener)). The experiment in a line: Trypanosoma cruzi tyrosyl tRNA synthetase (TcYRS) SOP. The format is functional. The conditions noted are these: 30 µM.
Experiment [8] deals with Chromo domain-containing protein 1 (Saccharomyces cerevisiae (strain ATCC 204508 / S288c) (Baker's yeast)) (UniProt P32657). The experiment in a line: ScCHD-1 Enzyme Inhibition Assay. Further: in the data most compounds retested in dose-response had high values. The format is functional. To be noted: 30 µM.

Structures are written as SMILES. For part of these data: Entries with a potency or affinity are not part of this list.

Sequence of Sialic acid-binding Ig-like lectin 9 (Homo sapiens) (Q9Y336 whole entry): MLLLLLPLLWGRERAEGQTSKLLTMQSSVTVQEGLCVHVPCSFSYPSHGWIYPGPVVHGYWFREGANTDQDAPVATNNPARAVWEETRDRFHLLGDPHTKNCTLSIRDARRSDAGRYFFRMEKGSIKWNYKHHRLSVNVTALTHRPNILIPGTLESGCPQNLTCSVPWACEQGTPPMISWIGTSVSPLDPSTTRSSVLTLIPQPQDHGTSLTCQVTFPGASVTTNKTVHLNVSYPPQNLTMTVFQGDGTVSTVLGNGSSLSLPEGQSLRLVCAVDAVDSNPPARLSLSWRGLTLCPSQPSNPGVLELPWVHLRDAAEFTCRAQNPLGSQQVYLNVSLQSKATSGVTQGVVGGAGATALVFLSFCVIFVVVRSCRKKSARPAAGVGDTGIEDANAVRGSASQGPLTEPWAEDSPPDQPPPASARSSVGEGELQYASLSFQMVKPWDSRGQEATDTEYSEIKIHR
Sequence of Protein translocase subunit SecA (Escherichia coli (strain K12)) (P10408 whole entry): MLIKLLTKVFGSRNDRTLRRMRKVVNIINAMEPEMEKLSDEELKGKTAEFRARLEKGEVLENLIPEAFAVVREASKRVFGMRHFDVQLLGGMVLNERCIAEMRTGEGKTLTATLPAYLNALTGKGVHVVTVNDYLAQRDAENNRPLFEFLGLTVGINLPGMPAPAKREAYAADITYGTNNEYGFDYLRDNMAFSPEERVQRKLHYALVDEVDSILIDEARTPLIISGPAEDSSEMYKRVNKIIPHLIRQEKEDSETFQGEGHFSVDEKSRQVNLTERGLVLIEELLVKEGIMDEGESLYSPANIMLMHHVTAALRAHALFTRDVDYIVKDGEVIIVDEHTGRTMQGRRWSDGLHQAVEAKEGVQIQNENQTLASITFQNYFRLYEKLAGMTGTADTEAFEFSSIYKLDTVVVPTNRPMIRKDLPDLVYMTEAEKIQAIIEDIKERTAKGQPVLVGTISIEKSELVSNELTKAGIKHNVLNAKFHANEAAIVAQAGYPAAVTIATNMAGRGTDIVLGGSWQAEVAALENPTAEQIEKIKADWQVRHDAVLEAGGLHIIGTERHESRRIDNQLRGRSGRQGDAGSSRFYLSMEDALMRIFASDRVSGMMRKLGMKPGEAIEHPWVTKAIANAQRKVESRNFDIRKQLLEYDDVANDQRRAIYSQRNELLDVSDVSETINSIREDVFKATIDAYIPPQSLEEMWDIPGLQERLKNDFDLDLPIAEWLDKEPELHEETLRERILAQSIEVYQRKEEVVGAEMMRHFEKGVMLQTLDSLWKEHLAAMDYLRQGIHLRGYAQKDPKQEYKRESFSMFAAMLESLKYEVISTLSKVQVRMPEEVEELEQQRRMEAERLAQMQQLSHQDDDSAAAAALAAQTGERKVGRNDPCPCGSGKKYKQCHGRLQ
Sequence of Chromo domain-containing protein 1 (Saccharomyces cerevisiae (strain ATCC 204508 / S288c) (Baker's yeast)) (P32657 whole entry, the tested form may be a part): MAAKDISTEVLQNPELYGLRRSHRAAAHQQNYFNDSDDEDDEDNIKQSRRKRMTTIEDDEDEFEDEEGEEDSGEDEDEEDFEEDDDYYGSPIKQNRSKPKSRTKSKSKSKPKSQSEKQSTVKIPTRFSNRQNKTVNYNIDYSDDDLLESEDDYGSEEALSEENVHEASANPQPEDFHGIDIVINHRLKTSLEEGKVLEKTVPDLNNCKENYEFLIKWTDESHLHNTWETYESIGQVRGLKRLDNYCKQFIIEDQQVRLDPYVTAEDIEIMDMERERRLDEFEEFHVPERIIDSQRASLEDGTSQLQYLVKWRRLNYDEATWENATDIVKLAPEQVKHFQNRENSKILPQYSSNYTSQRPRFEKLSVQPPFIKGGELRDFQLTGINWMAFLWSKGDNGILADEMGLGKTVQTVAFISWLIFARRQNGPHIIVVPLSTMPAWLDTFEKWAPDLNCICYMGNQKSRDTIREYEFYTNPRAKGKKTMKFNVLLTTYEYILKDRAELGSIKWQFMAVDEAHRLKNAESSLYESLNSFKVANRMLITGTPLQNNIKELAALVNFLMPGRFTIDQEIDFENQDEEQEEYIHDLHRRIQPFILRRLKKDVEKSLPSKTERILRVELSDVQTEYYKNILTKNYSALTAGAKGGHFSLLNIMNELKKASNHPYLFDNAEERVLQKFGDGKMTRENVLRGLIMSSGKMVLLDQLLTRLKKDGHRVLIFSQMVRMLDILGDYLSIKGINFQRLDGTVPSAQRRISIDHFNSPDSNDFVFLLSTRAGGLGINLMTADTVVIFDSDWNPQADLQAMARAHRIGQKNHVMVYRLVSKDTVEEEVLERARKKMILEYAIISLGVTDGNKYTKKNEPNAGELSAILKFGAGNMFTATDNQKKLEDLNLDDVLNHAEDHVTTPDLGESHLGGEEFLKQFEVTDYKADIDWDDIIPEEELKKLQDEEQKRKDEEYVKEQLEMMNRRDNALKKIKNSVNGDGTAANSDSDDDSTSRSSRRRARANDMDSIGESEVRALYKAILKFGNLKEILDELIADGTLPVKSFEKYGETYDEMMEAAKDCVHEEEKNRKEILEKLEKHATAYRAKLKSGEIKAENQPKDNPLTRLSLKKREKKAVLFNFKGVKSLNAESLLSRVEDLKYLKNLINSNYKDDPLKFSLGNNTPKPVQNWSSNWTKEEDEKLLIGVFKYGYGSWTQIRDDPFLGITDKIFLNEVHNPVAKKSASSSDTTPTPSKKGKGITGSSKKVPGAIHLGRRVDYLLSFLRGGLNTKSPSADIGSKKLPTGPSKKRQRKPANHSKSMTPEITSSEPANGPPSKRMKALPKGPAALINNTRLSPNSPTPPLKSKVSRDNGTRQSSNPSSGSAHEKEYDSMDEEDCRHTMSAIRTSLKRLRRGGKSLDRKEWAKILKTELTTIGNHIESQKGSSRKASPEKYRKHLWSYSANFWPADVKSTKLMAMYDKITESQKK

For the compound `Cc1ncc2c(n1)CN(CCCc1nc3ccccc3o1)CC2`, the Percent Effect in experiment [1] was -8.07%; in experiment [2] it was 10.7%; in experiment [3], 3.45%; in the experiment with Trypanosoma cruzi it was 0%; in experiment [4], -3.1%; in [5], 8.91%. For the same compound, the Percent Effect in the experiment filed under Homo sapiens is -14.7%; in experiment [6] it was 22.6%; in experiment [7], 28.2%; in experiment [8], -7.47%.

Turning to `CC(C)(C)c1cn2nc(N3CCC[C@@H]3CO)sc2n1`, the Percent Effect in experiment [1] was -2.65%; in experiment [2], 10.3%; in experiment [3], -1.69%; in the experiment with Trypanosoma cruzi, -0.282%; in experiment [4], 2.87%; in experiment [5], 6.57%. Besides, the Percent Effect was 2.26% in the experiment listed under Homo sapiens, 2.39% in experiment [6], 13.2% in experiment [7] and -0.0525% in experiment [8].

For `c1cnnc(N2CCCC(NCc3nnc(-c4ccco4)o3)C2)c1` (stereo not given), the Percent Effect in experiment [1] is -0.0972%; in [2], 25.6%; in experiment [3] it was -15.5%; with Trypanosoma cruzi, 1.03%; in experiment [4], -0.82%; in experiment [5], 25.2%. Moreover, the Percent Effect in the experiment listed under Homo sapiens is -0.0242%; in [6], 9.09%; in experiment [7], 22.9%; in experiment [8] it was -1.66%.

On to `NC(=O)c1cc(C2CCCN(CCOCC(F)(F)F)C2)n[nH]1` (stereo not given), for which the Percent Effect in experiment [1] was -3.84%; in experiment [2], 2.56%; in experiment [3], -22.8%; in the experiment on Trypanosoma cruzi, 9.3%; in experiment [4], -5.33%; in experiment [5] it was 8.45%. Further, the Percent Effect in the experiment listed under Homo sapiens is -4.53%; in experiment [6], 2.39%; in experiment [7] it was 10.8%; in [8] it was 26.2%.

With `Cc1ncccc1O[C@H]1CCN(C(=O)Cc2cccs2)CC[C@@H]1O`, the Percent Effect was -5.37% in experiment [1]; 17.3% in experiment [2]; 6.84% in experiment [3]; 1.18% with Trypanosoma cruzi; -0.443% in experiment [4]; 10.8% in experiment [5]. Besides, the Percent Effect is 7.57% in the experiment listed under Homo sapiens, 6.35% in [6], 15% in experiment [7] and -22.2% in experiment [8].

`Cc1c(F)cc(C(=O)O)cc1S(=O)(=O)Nc1ccc2c(c1)OCCO2`: the Percent Effect in experiment [1] is -4.72%; in [2], 5.13%; in [3], 0.878%; in the experiment on Trypanosoma cruzi, 7.42%; in experiment [4] it was -4.51%; in experiment [5], 2.82%. Also, the Percent Effect in the experiment filed under Homo sapiens was -3.86%; in [6], -5.26%; in experiment [7], 1.21%; in experiment [8], -2.48%.

Take `CC(C)c1noc(CCC(=O)NCC2CCOC2)n1` (stereo not given): the Percent Effect in [1] is -1.25%; in [2] it was 0%; in experiment [3], -0.749%; with Trypanosoma cruzi, 0.602%; in experiment [4], -5.32%; in experiment [5], 10.8%. Also, the Percent Effect in the experiment filed under Homo sapiens is 2.04%; in experiment [6], 8.95%; in [7] it was 17.9%; in experiment [8], -9.05%.

Take `CCn1ccnc1CNCC1CCN(CC(O)c2ccccc2)CC1` (stereo not given): the Percent Effect is -3.91% in experiment [1]; -5.13% in [2]; -9.4% in [3]; 5.92% in the experiment with Trypanosoma cruzi; 11.9% in experiment [4]; -2.13% in experiment [5]. Also, the Percent Effect in the experiment listed under Homo sapiens is 4.15%; in experiment [6], 3.35%; in experiment [7], 6.02%; in [8] it was -1.13%.

For `O=C(c1ccc(F)cc1Cl)N1CCC(Nc2cccnn2)CC1`, the Percent Effect in experiment [1] was -3.11%; in experiment [2], 18.2%; in [3], 7.17%; in the experiment with Trypanosoma cruzi, 5.41%; in experiment [4], -4.71%; in experiment [5], 7.37%. The Percent Effect in the experiment filed under Homo sapiens was 15.6%; in experiment [6] it was 5.88%; in [7] it was 18.8%; in [8], -15.5%.

In the case of `NC(=O)CN1CCC(C(=O)N2CCCC(OCc3cccnc3)C2)CC1` (stereo not given), the Percent Effect was -5.86% in experiment [1]; 2.7% in [2]; 1.65% in [3]; -2.23% in the experiment on Trypanosoma cruzi; -0.35% in [4]; 6.16% in experiment [5]. Moreover, the Percent Effect in the experiment listed under Homo sapiens amounted to 9.22%; in experiment [6] it was 4.79%; in [7] it was 14.6%; in experiment [8], 1.71%.

With `Cc1nc(CN2CCCC(CCc3c(F)cccc3F)C2)c[nH]1` (stereo not given), the Percent Effect in experiment [1] was -4.35%; in experiment [2] it was -13.5%; in [3] it was 23.7%; in the experiment with Trypanosoma cruzi, 9.6%; in experiment [4], -6.64%; in [5] it was 1.37%. In addition, the Percent Effect in the experiment listed under Homo sapiens is 18.7%; in experiment [6], 5.85%; in [7], 7.32%; in experiment [8] it was 96.9%.

As for `CN(C)c1ncccc1CNS(=O)(=O)c1ccccc1F`, the Percent Effect is -0.976% in [1]; 15.6% in experiment [2]; -3.68% in experiment [3]; -3.17% with Trypanosoma cruzi; 2.66% in [4]; 13.3% in [5]. The Percent Effect in the experiment listed under Homo sapiens is 19.8%; in experiment [6] it was 4.9%; in experiment [7], 11.8%; in experiment [8], -9.97%.
